Screens: PubChem, National Center for Advancing Translational Sciences (NCATS)
Only some compounds are listed: those with a hit (about 6.6% of all), similar ones and a draw of the others.
RGS4 inhibitor – blocks human RGS4-accelerated GTP hydrolysis; Transcreener GDP fluorescence polarization, RGS4-accelerated GTP hydrolysis; Potency, µM (top dose mostly 114 µM), without a hit: at the highest dose activity change, negative = inhibition, hits mostly inhibitors; AID 504845; actives 0.039% (n = 390,000); P49798; also: % is scaled to controls: 0 for no effect and ±100 for the full control effect; nearly all actives have a fitted effect of over 75% in size
Target sequence (P49798 whole entry, looked up): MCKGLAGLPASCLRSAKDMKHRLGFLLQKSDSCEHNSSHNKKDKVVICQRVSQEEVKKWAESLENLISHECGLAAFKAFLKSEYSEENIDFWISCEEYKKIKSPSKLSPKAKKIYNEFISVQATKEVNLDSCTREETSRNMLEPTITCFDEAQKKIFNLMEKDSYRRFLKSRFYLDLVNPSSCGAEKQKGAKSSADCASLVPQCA
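MLSMR compounds (23 nl, pin-transferred) preincubated 10 min at room temperature with a 500nM (2x) first reagent, then RGS4 at 900nM (2x) plus Transcreener GDP mix added; fluorescence polarization (620/688 nm) read before and after 90 min at 30 °C.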
SW480 rerep – DNA re-replication induction in SW480 cells | AID 624297 | Potency, µM (highest dose often 46.1 µM), for the others: at the top dose re-replication activation, most hits filed as activators | actives 1.8% (n = 340,000) | SW480 DNA re-replication, Hoechst DNA content imaging, 48 h; also: % of control where 0% means no effect; nearly all actives have a fitted effect of over 55% in size
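Per well, 250 cells were exposed to pinned compound for 48 hr. Nuclear DNA was visualised with Hoechst (40 min, 37 C) and total object intensity recorded by fluorescence scanning.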
PTAP TSG101 blk – blocks PTAP/TSG101 interaction to inhibit HIV-1 budding. Q99816. Fluorescence polarization, FITC-PTAP peptide / Tsg101 binding. Potency, µM (titrated, usually from 115 µM), inactives show at the top dose activity change, negative = inhibition, hits mostly inhibitors. 340,000 tested, under 10 active. AID 493005; active = well fitted inhibition curve with a large enough effect in the main read-out, with a control signal flat, not every such curve was filed as active; inconclusive = small, poorly fitted or top-dose-only effect, or effect the other way, or a change in a side signal; inactive = no such curve, though single readings can be large or run the other way; also: % of control where 0% means no effect
Target sequence (Q99816 whole entry, looked up): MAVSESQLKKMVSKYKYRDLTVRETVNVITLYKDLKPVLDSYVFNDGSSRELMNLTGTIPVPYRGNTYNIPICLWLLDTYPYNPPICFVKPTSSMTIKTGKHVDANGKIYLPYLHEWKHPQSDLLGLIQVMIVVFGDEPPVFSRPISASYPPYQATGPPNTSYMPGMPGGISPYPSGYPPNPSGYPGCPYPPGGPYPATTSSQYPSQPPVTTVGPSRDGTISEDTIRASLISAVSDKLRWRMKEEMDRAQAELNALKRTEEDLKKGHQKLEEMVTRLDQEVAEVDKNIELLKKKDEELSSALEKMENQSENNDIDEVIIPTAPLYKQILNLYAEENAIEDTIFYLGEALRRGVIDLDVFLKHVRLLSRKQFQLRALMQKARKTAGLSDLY
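Steps: Tsg101 binding domain dispensed (10 uM final), compounds pinned in DMSO, FITC-labeled PTAP-motif peptide added (50 nM final); after 20 min binding at room temperature, polarization measured.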
MCF10A rereplic – inducers of DNA re-replication in MCF 10A breast cells | Potency, µM (doses to about 46.1 µM), without a hit: at the top dose activity, positive = re-replication, actives largely listed as activators | actives 2.9% (n = 350,000) | MCF 10A DNA re-replication, Hoechst nuclear intensity, 48 h | AID 624296; also: % of control where 0% means no effect; nearly all actives have a fitted effect of over 50% in size
KB-V1 cytotox – kills drug-selected multidrug resistant KB-V1 cells; KB-V1 MDR cells viability, CellTiter-Glo, 72 h; Potency, µM (highest dose often 46.1 µM), hits mostly cytotoxic; actives 3.4% (n = 400,000); also: % is scaled to controls: 0 for no effect and ±100 for the full control effect; nearly all actives have a fitted effect of over 60% in size
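In this primary screen, KB-V1 cells overexpressing P-gp are incubated with library compounds (lowest to highest concentration) for 72 h at 37 degrees C before a luminescent ATP viability read.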
KB-3-1 tox – kills parental KB-3-1 adenocarcinoma cells; KB-3-1 viability, CellTiter-Glo ATP luminescence, 72 h; Potency, µM (series often up to 46.1 µM), most hits filed as cytotoxic; actives 1.4% (n = 400,000); also: % is scaled to controls: 0 for no effect and ±100 for the full control effect; nearly all actives have a fitted effect of over 60% in size
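Luminescent ATP read-out (CellTiter-Glo) measures survival of drug-naive KB-3-1 cells after 72 h compound exposure at 37 °C. Titration series was screened from lowest to highest concentration, with DMSO vehicle plates as background controls.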
Numbers without * were called inactive; i = inactive; ? = inconclusive; · = not tested or not shown; ! = not confirmed by another sample; [ ] = remark or other dose. Unless noted, calls follow the shape of the dose curve; as a rule, active = well fitted curve in the direction sought with a large enough effect; inconclusive = small, poorly fitted or top-dose-only effect, or another doubt; inactive = no such curve, though single readings can be large; an effect the other way counts as inactive or inconclusive. Potency is read from the fitted curve at half-maximal effect.

SMILES	RGS4 inhibitor	SW480 rerep	PTAP TSG101 blk	MCF10A rereplic	KB-V1 cytotox	KB-3-1 tox
Cc1ccc(S(=O)(=O)N2CCN(C(=O)C3CCCCC3)CC2)cc1	31%	?	-4%	2.9µM*	i	i
Nc1nccnc1C(=O)OCC(=O)C12CC3CC(CC(C3)C1)C2	-8%	0%	-5%	-5%	i	i
CCN(CC)c1ccc(/C=C/c2ccncc2)cc1	·	·	·	·	i	0.52µM*
O=C(O)c1ccc(NC2=Nc3cccc4cccc2c34)cc1	22%[11.4 µM]	?	-6%	-2%	15µM*	?
COc1cccc(CNC(=O)C2CCCN(S(C)(=O)=O)C2)c1 (stereo unspecified)	32%	2%	0%	21µM*	i	i
Cc1ccc(C(=O)CC(SCC(=O)O)c2ccc([N+](=O)[O-])cc2)cc1 (stereo unspecified)	-37%	?	1%	18µM*	i	i
Cc1ccc(C(=O)C=Cc2cccc(C)c2)cc1	-21%	?	-6%	18µM*	i	i
Cc1ccc(NC(=O)Cn2cc(C=O)c3ccccc32)cc1	-11%	15µM*	0%	29%	i	i
COc1ccc(N2CCN(C(=O)CSc3nc4nc(C)cc(C)n4n3)CC2)cc1	-52%	-5%	-2%	-4%	21µM*	i
O=[N+]([O-])c1cc(S(=O)(=O)C(F)(F)F)ccc1Sc1nc2ccccc2[nH]1	-18%	?	-1%	3.7µM*	i	?
Cc1noc(C)c1CSc1nnc(-c2cccnc2)n1C1CCCCC1C (stereo unspecified)	16%	2%	-2%	5%	23µM*	i
CCCCNC(=O)COC(=O)c1c2c(nc3ccccc13)/C(=C\c1cccs1)CC2	-14%	?	-8%	?	?	?
COc1cccc(-c2nc(S(=O)(=O)c3ccc(Cl)cc3)c(NCc3ccccc3)o2)c1	31%	·	·	·	·	·
O=C(c1ccc(CS(=O)Cc2ccccc2Cl)o1)N1CCN(c2ccccn2)CC1 (stereo unspecified)	-1%	-6%	-4%	4%	18µM*	i
COc1ccc(/C=C/C(=O)c2ccccc2O)cc1CN1CCOCC1	-5%	?	0%	?	i	?
CC(OC(=O)c1cc2sccc2n1C)C(=O)NCc1ccco1 (stereo unspecified)	-2%	0%	-5%	-12%	i	i
COc1nc(OC)nc(N2CCC(C(=O)NCC3CCCCC3)CC2)n1	9%	-15%	-2%	1%	18µM*	i
CCOC(=O)COc1cc(C)c(Cl)cc1C(=O)c1ccn2nc(-c3ccc(OC)cc3)cc2n1	15%	·	·	·	i	i
CCC(CC)C(=O)N1N=C(c2ccc(NS(C)(=O)=O)cc2)CC1c1ccc(C)cc1 (stereo unspecified)	0%	-11%	-3%	4%	18µM*	i
Cc1ccc(CNCc2cn[nH]c2-c2ccc(C)cc2)cc1	6%	·	·	·	i	i
CCOC(=O)c1nnc(-c2ccc(C)cc2)nc1Oc1ccc(Cl)cc1Cl	0%	-7%	0%	?	i	i
COc1ccc(Cc2nnc(NC(=O)c3cccc(C)c3)s2)cc1	1%	2%	1%	-53%	i	i
Cc1ccc(S(=O)(=O)/N=C(\N)Nc2nc(C)c3cc(C)c(C)cc3n2)cc1	-13%	-5%	-3%	-2%	i	i
O=C(c1ccc2c(c1)OCCO2)N1CCN(c2nc(-c3cccs3)nc3ccccc23)CC1	-11%	·	·	·	·	·
CCOc1ccc(Br)cc1S(=O)(=O)NC1CC(C)(C)NC(C)(C)C1	1%	0.52µM*	-4%	13%	i	i
SMILES	RGS4 inhibitor	SW480 rerep	PTAP TSG101 blk	MCF10A rereplic	KB-V1 cytotox	KB-3-1 tox
Cc1ccc(CSc2nc3cccnc3n2Cc2nc(-c3ccccc3F)oc2C)cc1	-6%	·	·	·	·	·
Cc1[nH]n(-c2cccc3ccccc23)c(=O)c1C=Nc1ccc2[nH]c(=O)[nH]c2c1	-27%	5%	-5%	-4%	i	i
CCCC(=O)NC(c1ccc(C)cc1)c1ccc2cccnc2c1O (stereo unspecified)	10%[56.9 µM]	?	0%	21µM*	3.7µM*	?
O=C(NCCOc1ccccc1)c1cc(C(=O)NCCOc2ccccc2)cc([N+](=O)[O-])c1	1%	?	2%	13%	3.7µM*	?
Cc1cccc(N2CCN(C(=O)c3c(C)nn(Cc4ccccc4Cl)c3C)CC2)c1C	24%	?	-1%	15µM*	?	i
Cc1c(NC(=O)c2ccc3c(c2)C(=O)N(CC2CCCO2)C3=O)cccc1C(=O)O (stereo unspecified)	-11%	4.1µM*	0%	-1%	i	i
COc1ccccc1NC(=O)Cn1nc(-c2ccc3c(c2)OCCO3)ccc1=O	-14%	4%	-3%	0.92µM*	i	i
C=CCN1C(=O)N/C(=C/c2ccc(N3CCOCC3)o2)C1=O	·	5.8µM*	·	5.8µM*	·	·
Cc1nc(Nc2ccc(Cl)cc2)cc(-c2ccccc2)n1	-3%	·	·	·	i	i
CCOc1ccc(C(=O)Nc2cc(-c3ccccc3)no2)cc1	23%	·	·	·	i	i
COc1ccc(-c2noc(CSc3nnc(-c4ccccc4)n3C)n2)cc1	2%	-2%	-10%	2%	15µM*!	i
O=C1NC(=Nc2ccccc2)S/C1=C\c1ccccc1	-31%	5%	-3%	8%	i	?
CCCCC[C@H](C)N1C[C@H](COCc2ccccc2)Oc2cc(N3CC[C@H](N(C)C)C3)ccc2S1(=O)=O	·	·	·	·	21µM*	?
CCN(CC)S(=O)(=O)c1cc(-c2ccc(=O)n(C(C)C(=O)Nc3cccc(C#N)c3)n2)ccc1C (stereo unspecified)	-9%	·	·	·	i	i
Cc1ccc2occ(CC(=O)Nc3ccc(Cl)c(C(F)(F)F)c3)c2c1	-20%	·	·	·	?	?
CCCCNc1c(-c2ccc(Sc3ccc(OC)cc3)cc2)nc2cc(C)ccn12	-12%	?	1%	23µM*	i	?
CCOc1ccc(NC(=O)Cn2c(=O)cc(C)c3c(C)nn(-c4cccc(Cl)c4C)c32)cc1	-19%	·	·	·	i	i
N#Cc1cnc2nc1NCCCCCCC2	·	·	·	·	5.2µM*	?
COc1ccc(-n2nnnc2C2CCN(S(=O)(=O)c3ccc(C)cc3)CC2)cc1	-3%	·	·	·	·	·
O=c1cc(N2CCCCC2)c(-c2ccccc2)nn1Cc1ccc(Cl)cc1	5%	?	-1%	16µM*	?	?
CC(C)N(Cc1cc2ccccc2[nH]c1=O)C(=O)C(C)(C)C	1%	-1%	-5%	0%	i	i
CCOc1ccc(C(c2c(O)cc(C)n(CCOC)c2=O)N2CCN(c3ccccc3)CC2)cc1 (stereo unspecified)	0%	·	·	·	·	·
